# Source: PubChem BioAssay (EPA / NIEHS)
# Values joined by “and” are separate entries in the source; they are usually repeats but may differ in a detail not shown here. Equal values may be shown once. Records with an inconclusive call do not appear. Active and inactive are the calls of the source. How the source made its calls, unless noted: active means hit-call score of the fitted dose curve at least 0.9, where 1 is the maximum; inactive means score below 0.9.
# What was measured:
# [1] = CCTE_Harrill_HTTr_Viability_MCF7: CCTE's 6-hour Cell Viability Assessment for the High-Throughput Transcriptomics (HTTr) Platform, in MCF-7 cells cultured in DMEM + 10% fetal bovine serum, Harrill Lab (AID 2284010)
# How it was run: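 MCF-7 cells in DMEM + 10% FBS, 384-well, exposed 6 h to an eight-point dilution series. Membrane integrity scored by high-content imaging of propidium iodide exclusion; bidirectional fit versus DMSO.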
# [2] = CCTE_Harrill_HTTr_Apoptosis_MCF7: CCTE's 6-hour Apoptosis Assessment for the High-Throughput Transcriptomics (HTTr) Platform, in MCF-7 cells cultured in DMEM + 10% fetal bovine serum, Harrill Lab (AID 2284011)
# How it was run: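 Cells are dosed with test chemicals at eight concentrations and imaged 6 hours later for caspase-3/7 activity using a green fluorogenic detection reagent. Activity is fitted in both directions against DMSO controls.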
# [3] = CCTE_Harrill_HTTr_CellCount_MCF7: CCTE's Cell Proliferation Assessment for the High-Throughput Transcriptomics (HTTr) Platform, Harrill Lab (AID 2284012; active means hit-call score of the fitted dose curve at least 0.9, where 1 is the maximum;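 further: cells exposed to compound for six hours; intended direction is loss of nuclei count meaning fewer cells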)
# How it was run: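 MCF7 cells exposed 6 hours to an eight-point dilution series; Hoechst-stained nuclei counted by high-content imaging. Bidirectional curve fitting against DMSO baseline.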
# [4] = CCTE_Shafer_MEA_acute_burst_number: CCTE's Neural Acute Assay for Single-Electrode Bursts, Shafer Lab (AID 2284013)
# How it was run: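 Spontaneous network activity of primary rat cortical neurons was recorded extracellularly on microelectrode arrays at 37 C, with 40-min periods before and during exposure to 0.03-40 uM compound on DIV 13 or 15.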
# [5] = CCTE_Shafer_MEA_acute_burst_duration_mean: CCTE's Neural Acute Assay for Mean Burst Duration, Shafer Lab (AID 2284014);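 further: hits are decreases in mean burst duration relative to DMSO controls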
# How it was run: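 Read-out is the per-well percent change in mean burst duration (first to last spike within a single-electrode burst) between 40-min recordings before and after compound. Cultures were primary rat cortical neurons on MEAs, dosed at 0.03-40 uM on DIV 13 or 15.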
# [6] = CCTE_Shafer_MEA_acute_per_burst_spike_number_mean: CCTE's Neural Acute Assay for Average Number of Spikes Per Burst, Shafer Lab (AID 2284015);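 further: hits are decreases in mean spikes per burst versus baseline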
# How it was run: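 Read-out: percent change in mean spikes per burst, each well's post-exposure 40-min recording versus its own 40-min baseline. Rat cortical cultures, DIV 13 or 15, compounds 0.03-40 uM; DMSO is negative control, loss-of-signal fitting.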
# [7] = CCTE_Shafer_MEA_acute_interburst_interval_mean: CCTE's Neural Acute Assay for Mean Interburst Interval, Shafer Lab (AID 2284016);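 further: percent change of mean interburst interval versus each well's own pre-dose baseline; curves fitted for decrease in interburst interval relative to DMSO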
# How it was run: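 Rat cortical cultures, DIV 13/15; 20 min equilibration, 40 min baseline, compound 0.03-40 uM, 40 min re-recording, 37 C. Spikes detected at 8x rms noise (300-5000 Hz band-pass). Endpoint: % change in interburst interval, fitted in loss direction vs DMSO.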
# [8] = CCTE_Shafer_MEA_acute_burst_percentage_mean: CCTE's Neural Acute Assay for Percentage of Spikes in a Burst, Shafer Lab (AID 2284017);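 on AC50: curve fitted for loss of signal so potency reflects decreased burst percentage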
# How it was run: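 Rat cortical cultures, DIV 13/15, 37 C. Spikes detected at 8x rms noise (300-5000 Hz band-pass). Burst spikes/total spikes averaged across electrodes per well; % change post- vs pre-treatment (40 min each), loss-of-signal fit vs DMSO.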
# [9] = CCTE_Shafer_MEA_acute_burst_percentage_std: CCTE's Neural Acute Assay for Standard Deviation of Burst Percentage, Shafer Lab (AID 2284018);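 further: fitted in the negative direction so actives lower burst percentage SD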
# How it was run: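 Value is percent change from baseline in the across-electrode SD of spikes-in-bursts percentage, wells with >/= 10 active electrodes. Acute 40-min exposure to 0.03-40 uM on DIV 13 or 15 rat cortical cultures, recorded at 37 C after 40-min baseline.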
# [10] = CCTE_Shafer_MEA_acute_per_network_burst_spike_number_mean: CCTE's Neural Acute Assay for Average Number of Spikes in a Network Burst, Shafer Lab (AID 2284019);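 on AC50: curve fitted for loss of signal so actives reduce spikes per network burst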
# How it was run: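 Read-out is mean spike count per network burst, taken as percent change between a 40-min pre-exposure and a 40-min post-exposure recording per well. Rat primary cortical neurons on MEAs at 37 C, DIV 13 or 15; compounds at 0.03-40 uM.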
# [11] = CCTE_Shafer_MEA_acute_per_network_burst_spike_number_std: CCTE's Neural Acute Assay for Standard Deviation of Number of Spikes in a Network Burst, Shafer Lab (AID 2284020);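 further: fitted for decrease in spike-number SD versus DMSO so actives lower it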
# How it was run: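 Spontaneous network activity of primary rat cortical neurons is recorded extracellularly before and after a 40-min compound exposure (0.03-40 uM) at 37 C. The endpoint is the well's percent change in burst spike-number SD.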
# [12] = CCTE_Shafer_MEA_acute_per_network_burst_electrodes_number_mean: CCTE's Neural Acute Assay for Mean Number of Electrodes in a Network Burst, Shafer Lab (AID 2284021);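 further: curves fitted for decreases only so hits reduce electrodes per burst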
# How it was run: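 Cultures of rat cortex neurons were exposed on DIV 13 or 15 to compounds at 0.03-40 uM in at least three wells each. Activity over 40 min before and 40 min after exposure at 37 C gave the percent change in electrodes per network burst.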
# [13] = CCTE_Shafer_MEA_acute_network_burst_percentage: CCTE's Neural Acute Assay for Percentage of Network Bursts, Shafer Lab (AID 2284022);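 further: curves fitted for loss so actives lower network burst percentage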
# How it was run: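 Cortical neurons from rat were grown over microelectrode arrays and used on day 13 or 15 in vitro. Wells with at least 10 active electrodes received test chemical at 0.03-40 uM. Activity during 40 min of exposure was compared with the preceding 40-min baseline.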
# [14] = CCTE_Shafer_MEA_acute_cross_correlation_area: CCTE's Neural Acute Assay for Area of Cross Correlation, Shafer Lab (AID 2284024);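 further: area under pooled inter-electrode spike cross-correlation near zero lag as percent change from own baseline; curves fitted for loss of cross-correlation area so actives lower synchrony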
# How it was run: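 Acute exposure of mature rat cortical networks (day 13 or 15 post-plating) to 0.03-40 uM compound. Spontaneous spiking on MEA, 40 min pre- and post-dose at 37 C.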
# [15] = CCTE_Shafer_MEA_acute_cross_correlation_HWHM: CCTE's Neural Acute Assay for Cross Correlation at Half Width at Half Maximum, Shafer Lab (AID 2284026);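 further: percent change per well from pre-dose baseline in spike cross-correlogram half width; hits are a decrease in cross-correlogram half width relative to DMSO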
# How it was run: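 Primary cortex (rat), MEA, DIV 13/15; compound 0.03-40 uM; 40 min pre + 40 min post at 37 C; spike threshold 8x rms; wells need ≥10 active electrodes; endpoint = % change in cross-correlogram HWHM vs baseline, DMSO negative control.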
# [16] = CCTE_Shafer_MEA_acute_synchrony_index: CCTE's Neural Acute Assay for Synchrony, Shafer Lab (AID 2284027);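 further: network synchrony index of spontaneous spiking in primary rat cortical neurons on MEAs; fitted for loss of signal so actives lower synchrony relative to DMSO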
# How it was run: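 Primary rat cortical neurons on 48-well MEAs, dosed at 0.03–40 uM on DIV 13 or 15. Spikes are recorded for 40 min at 37C before and after exposure, and synchrony index (0–1) is expressed as percent change from baseline per well.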
# [17] = CCTE_Shafer_MEA_dev_firing_rate_mean: CCTE's Neural Network Formation Assay for Mean Firing Rate, Shafer Lab (AID 2284031);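 on AC50: curve fitted for loss of firing so AC50 reflects decreased mean firing rate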
# How it was run: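 Primary rat cortical neurons on 48-well MEA plates, exposed from plating day 0 with dosing renewed on DIV 5 and 9. Mean well firing rate over active electrodes, recorded days 5, 7, 9, 12, summarised as trapezoidal AUC.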
# [18] = CCTE_Shafer_MEA_dev_per_burst_spike_percent: CCTE's Neural Network Formation Assay for Percent of Spikes in a Burst, Shafer Lab (AID 2284032);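 on AC50: fitted as a decrease in burst spike percentage below DMSO baseline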
# How it was run: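 Rat primary cortical neurons on 16-electrode MEA wells, dosed from plating day 0 for 12 days with renewal on DIV 5 and 9; spikes-in-bursts percentage averaged over bursting electrodes, collapsed as AUC across days 5, 7, 9, 12; loss direction versus DMSO.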
# [19] = target: Estrogen receptor (Homo sapiens) (UniProt P03372); assay: CCTE_Deisenroth_AIME_384WELL_LUC_Active: CCTE's 384-well Estrogen Receptor Transactivation Assay with AIME metabolic competence (ERTA luciferase; metabolism positive), Deisenroth Lab (AID 2284030; active means hit-call score of the fitted dose curve at least 0.9, where 1 is the maximum)
# Sequence of Estrogen receptor (Homo sapiens) (P03372 whole entry, looked up): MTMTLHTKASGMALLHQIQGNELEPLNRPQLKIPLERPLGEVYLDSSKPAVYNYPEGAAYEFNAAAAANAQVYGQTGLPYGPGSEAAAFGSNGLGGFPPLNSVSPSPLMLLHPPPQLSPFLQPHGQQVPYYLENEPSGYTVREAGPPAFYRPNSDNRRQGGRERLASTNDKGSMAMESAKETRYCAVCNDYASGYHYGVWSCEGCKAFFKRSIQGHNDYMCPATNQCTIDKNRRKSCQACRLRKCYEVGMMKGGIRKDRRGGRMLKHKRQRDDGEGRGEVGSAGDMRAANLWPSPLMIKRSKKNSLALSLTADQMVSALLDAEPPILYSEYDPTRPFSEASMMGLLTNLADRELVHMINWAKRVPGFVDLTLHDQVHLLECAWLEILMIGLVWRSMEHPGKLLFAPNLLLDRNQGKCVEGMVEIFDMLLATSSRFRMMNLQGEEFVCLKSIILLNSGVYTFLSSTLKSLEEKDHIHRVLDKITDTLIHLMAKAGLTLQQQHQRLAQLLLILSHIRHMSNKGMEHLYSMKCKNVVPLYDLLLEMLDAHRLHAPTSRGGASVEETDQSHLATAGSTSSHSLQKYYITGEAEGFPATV
# How it was run: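 In this metabolism-positive format, a 2-hour exposure to alginate-immobilized rat S9 precedes a 24 hour luciferase transactivation readout in VM7Luc4E2 cells. Dosing spans 10 concentrations from 0.002 to 200 uM.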
# [20] = CCTE_Deisenroth_AIME_384WELL_CTox_Active: Cytotoxicity Assessment (CTOX) in CCTE's 384-well Estrogen Receptor Transactivation Assay with AIME metabolic competence (metabolism positive), Deisenroth Lab (AID 2284037; active means hit-call score of the fitted dose curve at least 0.9, where 1 is the maximum;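 further: chemicals first conditioned 2 h by alginate-bound induced rat liver S9 before cells; activity means signal loss indicating cell death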)
# How it was run: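 Cytotoxicity in VM7Luc4E2 breast cells, 24 hour, measured as protease-substrate fluorescence loss, after 2-hour metabolic conditioning with induced rat hepatic S9 in alginate microspheres. Concentrations 0.002 - 200 uM, 10 points, bidirectional fitting.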
structure (smiles),measurement,setting,value
COc1cccc(C(=O)NN(C(=O)c2cc(C)cc(C)c2)C(C)(C)C)c1C,outcome,[1],inactive
same,outcome,[2],inactive
same,outcome,[3],inactive
CC(=NC#N)N(C)Cc1ccc(Cl)nc1,outcome,[1],inactive
same,outcome,[2],inactive
same,outcome,[3],inactive
same,outcome,[4],inactive
same,outcome,[5],inactive
same,outcome,[6],inactive
same,outcome,[7],inactive
same,outcome,[8],inactive
same,outcome,[9],inactive
same,outcome,[10],inactive
same,outcome,[11],inactive
same,outcome,[12],inactive
same,outcome,[13],inactive
same,outcome,[14],inactive
same,outcome,[15],inactive
same,outcome,[16],inactive
same,outcome,[17],inactive
same,outcome,[18],inactive
C[Si](Cn1cncn1)(c1ccc(F)cc1)c1ccc(F)cc1,outcome,[1],inactive
same,outcome,[2],inactive
same,outcome,[3],inactive
same,AC50,[4],4.3 µM (active)
same,outcome,[5],inactive
same,AC50,[6],7.68 µM (active)
same,outcome,[7],inactive
same,AC50,[8],15.4 µM (active)
same,AC50,[9],4.31 µM (active)
same,outcome,[10],inactive
same,outcome,[11],inactive
same,outcome,[12],inactive
same,AC50,[13],20 µM (active)
same,AC50,[14],1.67 µM (active)
same,AC50,[15],34.5 µM (active)
same,AC50,[16],4.26 µM (active)
same,outcome,[17],inactive
same,outcome,[18],inactive
CN(C)C(=O)Nc1cccc(C(F)(F)F)c1,outcome,[1],inactive
same,outcome,[2],inactive
CCc1cnc(C2=NC(C)(C(C)C)C(=O)N2)c(C(=O)O)c1 (stereo unspecified),outcome,[1],inactive
same,outcome,[2],inactive
same,outcome,[3],inactive
same,outcome,[4],inactive
same,outcome,[5],inactive
same,outcome,[6],inactive
same,outcome,[7],inactive
same,outcome,[8],inactive
same,outcome,[9],inactive
same,outcome,[10],inactive
same,outcome,[11],inactive
same,outcome,[12],inactive
same,outcome,[13],inactive
same,outcome,[14],inactive
same,outcome,[15],inactive
same,outcome,[16],inactive
CNC(=O)Oc1cccc2c1OC(C)(C)O2,outcome,[1],inactive
same,outcome,[2],inactive
same,outcome,[3],inactive
CCCOc1nn(C(=O)NS(=O)(=O)c2ccccc2C(=O)OC)c(=O)n1C,outcome,[1],inactive
same,outcome,[2],inactive
same,outcome,[3],inactive
C=C(C)[C@H]1Cc2c(ccc3c2O[C@@H]2COc4cc(OC)c(OC)cc4[C@@H]2C3=O)O1,outcome,[1],inactive
same,outcome,[2],inactive
same,outcome,[3],inactive
same,outcome,[4],inactive
same,outcome,[5],inactive
same,outcome,[6],inactive
same,outcome,[7],inactive
same,outcome,[8],inactive
same,AC50,[9],30.3 µM (active)
same,outcome,[10],inactive
same,outcome,[11],inactive
same,outcome,[12],inactive
same,outcome,[13],inactive
same,outcome,[14],inactive
same,AC50,[15],30.7 µM (active)
same,AC50,[16],20 µM (active)
same,AC50,[17],19.6 nM (active) and 16.2 nM (active)
same,AC50,[18],24.4 nM (active) and 20.6 nM (active)
O=[N+]([O-])c1cc(C(F)(F)F)c(Cl)c([N+](=O)[O-])c1Nc1ncc(C(F)(F)F)cc1Cl,AC50,[1],21.5 µM (active)
same,outcome,[2],inactive
same,outcome,[3],inactive
same,AC50,[4],0.322 µM (active)
same,AC50,[5],1.59 µM (active)
same,AC50,[6],0.468 µM (active)
same,AC50,[7],1.14 µM (active)
same,AC50,[8],0.678 µM (active)
same,outcome,[9],inactive
same,AC50,[10],0.321 µM (active)
same,AC50,[11],0.465 µM (active)
same,AC50,[12],0.481 µM (active)
same,AC50,[13],1.13 µM (active)
same,AC50,[14],0.263 µM (active)
same,AC50,[15],5.3 µM (active)
same,AC50,[16],0.481 µM (active)
same,outcome,[19],inactive
same,AC50,[17],786 nM (active)
same,AC50,[18],669 nM (active)
same,AC50,[20],100 µM (active)
